Assay outcomes: PubChem, National Center for Advancing Translational Sciences (NCATS)
In the library only some 2.8% were active in any assay of this set; here they are far more common.
ATXN viability – cell viability loss in ATXN counter-screen; S2 cells (HEK-293 line with an ATXN2-luciferase reporter) viability, CellTiter-Fluor protease fluorescence, 24 h; hit rate 0.49% among 400,000; Potency, µM (top dose mostly 56.7 µM), hits mostly cytotoxic; note: potency is the fitted concentration of half-maximal effect; nearly all actives have a fitted effect of over 40% in size
Six1-Eya2 inh – Six1/Eya2 interaction inhibition; AlphaScreen GST-Six1/His-Eya2 binding, biochemical; active compounds read low; Q15475+O00167; hit rate 0.56% among 360,000; activity change, % (no concentration beside the values); in the data active = activity change below about -65%; inconclusive = mostly about -30% to -63%; note: % is set by controls: 0 for no effect and ±100 for the full control effect
Target sequence (O00167 whole entry, looked up): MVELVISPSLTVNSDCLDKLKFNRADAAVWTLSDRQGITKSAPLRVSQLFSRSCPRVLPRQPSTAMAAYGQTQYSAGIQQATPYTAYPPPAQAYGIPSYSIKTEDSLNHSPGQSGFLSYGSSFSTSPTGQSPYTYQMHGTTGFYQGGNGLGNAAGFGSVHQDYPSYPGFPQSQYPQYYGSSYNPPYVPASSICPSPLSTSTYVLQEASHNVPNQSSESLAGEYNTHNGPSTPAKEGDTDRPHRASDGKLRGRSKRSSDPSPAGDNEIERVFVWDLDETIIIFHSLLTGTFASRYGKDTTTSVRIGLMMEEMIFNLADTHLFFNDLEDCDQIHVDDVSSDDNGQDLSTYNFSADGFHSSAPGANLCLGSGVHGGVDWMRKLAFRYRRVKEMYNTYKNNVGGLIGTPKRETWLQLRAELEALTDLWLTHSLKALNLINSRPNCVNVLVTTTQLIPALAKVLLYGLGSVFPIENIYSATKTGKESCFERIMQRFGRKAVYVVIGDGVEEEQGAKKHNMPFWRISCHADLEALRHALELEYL
Target sequence (Q15475 whole entry, looked up): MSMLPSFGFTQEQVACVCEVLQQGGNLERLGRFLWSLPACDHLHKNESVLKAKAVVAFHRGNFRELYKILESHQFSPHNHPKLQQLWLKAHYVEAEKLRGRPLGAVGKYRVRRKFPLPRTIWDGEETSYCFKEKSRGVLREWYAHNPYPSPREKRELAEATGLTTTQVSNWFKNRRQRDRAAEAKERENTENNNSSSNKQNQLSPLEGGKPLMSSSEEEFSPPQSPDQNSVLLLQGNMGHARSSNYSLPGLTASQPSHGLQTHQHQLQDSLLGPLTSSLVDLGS
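Six1/Eya2 binding was read as AlphaScreen signal after compounds were pinned into GST-Six1 plus His-tagged Eya2 (5X stock 250/500 nM) in pH 8.0 Tris/NaCl/TCEP buffer, beads added, then incubated 1 h, 37 C, dark.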
HepG2 viability – counter-screen for TGF-b inhibitors: cytotoxicity in HepG2 cells; hit rate 0.76% among 410,000; Potency, µM (series often up to 46.1 µM), inactives show at the highest dose activity change, negative = cytotoxicity, most hits filed as cytotoxic; AID 588856; HepG2 CAGA-GFP viability, ATP luminescence, 18 h; note: potency is the fitted concentration of half-maximal effect
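HepG2 CAGA-GFP cells (1000/well, DMEM with 1% FBS) received compound, then TGF-beta at 500 pg/mL final, and were incubated 18 hours at 37 degrees C. Viability was read by CellTiter-Glo luminescence. Media-only wells were set as complete cell-killing and DMSO as no toxicity.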
CtBP-E1A inh – CtBP/E1A binding inhibition; hit rate 0.49% among 340,000; activity change, % (test concentration not listed); AlphaScreen GST-E1A/His-CtBP binding, 1536-well; active compounds read low; in the data active = activity change below about -65%; inconclusive = mostly about -30% to -63%; note: % is set by controls: 0 for no effect and ±100 for the full control effect
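In 5 uL wells, 23 nL compound meets equimolar GST-E1A and His-CtBP (5X stock 125 nM each) for 2 h, 37 °C. Beads (5X, 50 ug/mL) then 1 h, 37 °C, dark.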
ATXN2 expr inh – inhibitors of ATXN2 expression; HEK-293 ATXN2-luciferase reporter, luminescence, 24 h; Potency, µM (titrated, usually from 57 µM), for inactives: at the top dose activity change, negative = inhibition, actives largely listed as inhibitors; hit rate 0.72% among 360,000; AID 1745845; note: potency is the fitted concentration of half-maximal effect; % is set by controls: 0 for no effect and ±100 for the full control effect; nearly all actives have a fitted effect of over 55% in size
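qHTS (up to 57 uM final) was run with 24 h compound exposure of reporter cells at 37 °C. Each well was multiplexed: SteadyGlo luminescence measured ATXN2-luciferase expression after a fluorogenic Gly-Phe-AFC viability readout (25 uM final).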
TGFb SMAD3 inh – blocks TGF-b signaling | Potency, µM (titrated, usually from 46.1 µM), inactives show at the highest dose activity, negative = inhibition, usual class: inhibitors | AID 588855 | hit rate 1.2% among 410,000 | HepG2 CAGA-GFP TGF-b/SMAD3 reporter, GFP fluorescence, 18 h; TGF-beta stimulated, 500 pg/mL final; note: potency is the fitted concentration of half-maximal effect; % is set by controls: 0 for no effect and ±100 for the full control effect; nearly all actives have a fitted effect of over 65% in size
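Using HEPG2 CAGA-GFP reporter cells at 1000 cells/well, we pinned test compounds, stimulated with recombinant TGF-beta (500 pg/mL final) and measured total well GFP after 18 h.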
The depositor's hits bear a star; i = inactive; ? = inconclusive; · = not tested or not shown; ! = a repeat was not active; [ ] = dose if it differs, or a comment. Unless noted, calls come from the whole dose curve; as a rule, active = well fitted curve in the direction sought with a large enough effect; inconclusive = small, poorly fitted or top-dose-only effect, or another doubt; inactive = no such curve, though single readings can be large; an effect the other way counts as inactive or inconclusive.

SMILES | ATXN viability | Six1-Eya2 inh | HepG2 viability | CtBP-E1A inh | ATXN2 expr inh | TGFb SMAD3 inh
Nc1c(C(=O)c2ccccc2)sc(Nc2ccc(Cl)c(Cl)c2)c1C(=O)Nc1ccccc1 | · | · | 7.9µM* | · | ? | ?
Cc1cc(Br)cc(/C=N/NC(=O)c2ccc3c(c2)OCO3)c1O | ? | 0 | 1.8µM* | · | · | 5.6µM*
COc1ccc(C2CC(c3cccc(Br)c3)=NN2c2ccc(S(N)(=O)=O)cc2)cc1 (stereo not drawn) | · | 43 | -117% | 39 | ? | ?
O=C(CNC(=O)c1ccncc1)N/N=C/c1cc(Br)ccc1O | ? | ? | -1% | -66* | ? | ?
COc1ccc(Cl)c(Cn2cnc3c(cnn3C(C)(C)C)c2=O)c1F | · | · | 1% | · | · | 1%
N#C/C(=C(/O)COC(=O)c1ccc(Cl)c(S(=O)(=O)N2CCOCC2)c1)c1nc2ccccc2[nH]1 | i | 4 | -5% | 0 | 4% | -10%
COc1cc(=O)n2c(c1C(=O)NC(C)c1ccco1)CCN(C(=O)c1ccc(F)cc1Cl)CC2 (stereo not drawn) | i | · | · | · | · | ·
O=c1c2ccccc2sn1-c1ccccc1F | 20µM* | -3 | -87% | 0 | ? | ?
Cc1ccc(-c2nn(-c3ccccc3)cc2CO)cc1 | i | 0 | -5% | 10 | 42% | 2%
CCOc1ccc(/C=C/C2=Cc3c(sc(NC(=O)CSc4n[nH]c(N)n4)c3C#N)C(C)(C)C2)cc1 | · | -11 | 20µM* | -15 | ? | -16%
Cc1ccc(NC(=O)CCN2C(=O)NC3(CCCC3)C2=O)cc1 | i | 7 | -7% | 2 | -1% | 0%
N#C/C(C(=O)Nc1ccc(Cl)cc1)=C(/S)Nc1ccccc1 | i | -3 | 11µM* | -11 | -23% | 11µM*
CC1(C)N=C(N)N=C(N)N1c1ccc(OCC(=O)N2CCOCC2)c(Cl)c1 | i | -2 | 0.1µM* | 2 | · | -5%
C/C=C(\C)C(=O)NCCN1C2=NC[C@H](C(C)C)N2C[C@@H]1Cc1ccc(OC)cc1 | i | -72* | 1% | -70* | 10% | 2%
OC(CNCC1CCCO1)Cn1c2ccc(Cl)cc2c2cc(Cl)ccc21 (stereo not drawn) | ? | -2 | -100% | -5 | ? | ?
NC1=Nc2cccc3cccc1c23 | · | 1 | -2% | -1 | ? | -22%
C=CCC[C@@H](Cc1ccc(F)cc1)C(=O)OC[C@H](C)NC(=O)[C@@H](CC=C)CC(=O)N(CCO)Cc1ccccc1 | ? | 0 | -21% | 0 | ? | 13µM*
C#CCOCCOCCOCCNc1nc(N2CCN(C(=O)CCCCCCCCCCNC(=O)Cn3cc(C[C@@H](C)O)nn3)CC2)nc(N2CCN(C(=O)CCCCCCCCCCNC(=O)[C@H](CCCN=C(N)N)n3cc(C[C@@H](C)CC)nn3)CC2)n1 | 20µM* | -24 | -51% | -15 | ? | 14µM*
O=C(Nc1ccc(Cl)cc1)Nc1ccc2c(c1)OCO2 | i | -9 | 1% | 0 | 26% | -15%
CCOC(=O)Cn1nnnc1C(CC)N(Cc1cccs1)Cc1cc2cc(C)ccc2[nH]c1=O (stereo not drawn) | i | -5 | -38% | 2 | 3% | -17%
CCOC(=O)N1CCN(Cc2cc(Cl)c3cccnc3c2O)CC1 | ? | -78* | -19% | -91* | 3.5µM* | ?
COCCN1CCN(C(=O)c2cnn(-c3nccc(-c4ccco4)n3)c2C2CC2)CC1 | i | · | · | · | · | ·
Cc1ccc(C)c(N2CCN(S(=O)(=O)c3ccc(-c4cc(C(F)(F)F)on4)s3)CC2)c1 | · | · | 0% | · | · | 2%
O=S(=O)(O)c1ccc(N=Nc2ccccc2)cc1 | i | -12 | -20% | 0 | 3% | -8%
CC(Sc1nnc(NC2CCCCC2)s1)C(=O)Nc1ccc2c(c1)C(=O)c1ccccc1C2=O (stereo not drawn) | i | -75* | 1% | 0 | 136% | ?
SMILES | ATXN viability | Six1-Eya2 inh | HepG2 viability | CtBP-E1A inh | ATXN2 expr inh | TGFb SMAD3 inh
Cc1ccc(C)c(Nc2cc(C(=O)NCCCN(C)C3CCCCC3)c3ccccc3n2)c1 | ? | · | -54% | · | -15% | -5%
COc1ccc(OCC(=O)N/N=C/c2cccc3cccnc23)cc1 | i | -80* | -11% | -86* | ? | 3%
Oc1ccc(/C=N/Nc2nc(-c3cccnc3)nc3ccccc23)c(O)c1 | i | -67* | -42% | -79* | -19% | ?
COc1ccc(NC(=O)C2CCCN(c3ncnc4onc(C)c34)C2)cc1OC (stereo not drawn) | i | · | -12% | · | -15% | -6%
CCc1ccccc1S(=O)(=O)Cc1ccc(C(=O)NCCc2ccc(Cl)cc2)o1 | · | · | -46% | · | ? | 11µM*
CCN(CC)S(=O)(=O)c1ccc2c(c1)N(CC(=O)NCCCN1CCN(c3cc(Cl)ccc3C)CC1)C(=O)CO2 | · | · | 13µM* | · | ? | ?
CC1CCC(NC(=O)CCc2cn(Cc3ccccc3Cl)c3ccccc23)CC1 (stereo not drawn) | · | · | -21% | · | · | 16µM*
CCCC(=O)Nc1ccccc1NC(=O)CN(C)S(=O)(=O)c1ccc(C)cc1 | i | -2 | 13µM* | -7 | 4% | -7%
COc1ccc(-c2noc(CN(C(=O)C(C)Oc3ccc(C)cc3)C(C)C)n2)cc1 (stereo not drawn) | · | · | -26% | · | · | ·
CCCCCCCn1c2c(c(=N)c3c1CCC3)CCCC2 | ? | -6 | -12% | -15 | 1.9µM* | ?
Cc1ccc(C2=Nc3ccc(Cl)cc3OC2)cc1 | · | · | · | · | 38% | ·
CCNc1nc2c(c(=O)[nH]c(=O)n2C)n1CC(O)COc1ccc(Cl)cc1Cl (stereo not drawn) | · | · | -18% | · | · | ·
